Only some compounds are listed: those with a hit (about 11% of all), similar ones and a draw of the others.
JMJD2A Tudor inh – qHTS Assay for Inhibitors of JMJD2A-Tudor Domain; Lysine-specific demethylase 4A (Homo sapiens), O75164; AlphaScreen JMJD2A-Tudor / H3K4me3 peptide binding; 390,000 tested, 4.4% active; Potency, µM (series often up to 114 µM), for the others: top-dose activity change, negative = inhibition, usual class: inhibitors; note: % is set by controls: 0 for no effect and ±100 for the full control effect; nearly all actives have a fitted effect of over 50% in size
HP1b chromo inh – HTS for Inhibitors of HP1-beta Chromodomain Interactions with Methylated Histone Tails. AlphaScreen HP1-beta / biotin-H3K9me3 peptide binding. Potency, µM (titrated, usually from 114 µM), for the others: at the top dose activity change, negative = inhibition, most hits filed as inhibitors. 390,000 tested, 0.56% active. AID 540317, 2011; note: nearly all actives have a fitted effect of over 70% in size
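AlphaScreen: HP1-beta (50 nM) preformed 30 min with biotin-H3(1-18)K9me3 peptide (50 nM) in PBS pH 7.4, 0.01% Tween-20. Compound added for 30 min at RT, then streptavidin donor/nickel chelate acceptor beads (10 ug/mL) for 30 min.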
G9a inh – qHTS Assay for Inhibitors of Histone Lysine Methyltransferase G9a; Potency, µM (titrated, usually from 102 µM), inactives show at the highest dose activity, negative = inhibition, hits mostly inhibitors; Histone-lysine N-methyltransferase EHMT2 (Homo sapiens), Q96KQ7; 350,000 tested, 8.8% active; G9a H3K9 monomethylation, AlphaScreen, 2 h; AID 504332, 2011; note: % is set by controls: 0 for no effect and ±100 for the full control effect; nearly all actives have a fitted effect of over 75% in size
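Signal arises when biotinylated H3K9 peptide, once monomethylated, bridges streptavidin donor and antibody-captured acceptor beads. Enzyme at 20 nM was preincubated 15 min with test compounds; peptide 500 nM and SAM 20 uM then reacted for 2 h.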
L3MBTL1 block – qHTS Assay for the Inhibitors of L3MBTL1 | AID 485360, 2010 | 230,000 tested, 0.66% active | Lethal(3)malignant brain tumor-like protein 1 (Homo sapiens), Q9Y468 | AlphaScreen L3MBTL1–H3K9me1 peptide binding | Potency, µM (series often up to 57.1 µM), for inactives: at the highest dose activity, negative = inhibition, usual class: inhibitors; note: % is set by controls: 0 for no effect and ±100 for the full control effect; nearly all actives have a fitted effect of over 60% in size
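AlphaScreen proximity signal between nickel-chelate acceptor and streptavidin donor beads (final 10 ug/mL) reports binding of 50 nM L3MBTL1 to 75 nM biotin-H3 K9me1 peptide; complex incubated with compounds 30 min at room temperature; cefsulodin titration as control.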
BAZ2B block – qHTS Assay for Inhibitors of BAZ2B | Potency, µM (doses to about 114 µM), without a hit: at the highest dose activity change, negative = inhibition, most hits filed as inhibitors | 360,000 tested, 4.4% active | Bromodomain adjacent to zinc finger domain protein 2B (Homo sapiens), Q9UIF8 | AlphaScreen BAZ2B-H3K14Ac peptide displacement | AID 504333, 2011; note: % is set by controls: 0 for no effect and ±100 for the full control effect; nearly all actives have a fitted effect of over 60% in size
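Compounds, titrated to a top concentration of 110 uM, were incubated 30 min at room temperature with preformed BAZ2B/acetyl-K14 H3 peptide complex (50 nM each). Proximity signal was measured by AlphaScreen after 20 min with beads.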
The depositor's hits bear a star; ? = inconclusive; . = no result shown; [ ] = remark or other dose. Calls come from the whole dose curve; as a rule, active = well fitted inhibition curve with a large enough effect; inconclusive = small, poorly fitted or top-dose-only effect; inactive = no such curve, though single readings can be large or run the other way. Potency is the fitted concentration of half-maximal effect.

SMILES	JMJD2A Tudor inh	HP1b chromo inh	G9a inh	L3MBTL1 block	BAZ2B block
Cc1cccc(NC(=O)c2ccc3oc(=O)c(S(=O)(=O)c4ccc(F)cc4)cc3c2)c1C	-14%	54%	33%[59 µM]	.	24%
O=C(NCc1cccnc1)NC1(C(F)(F)F)Oc2ccc(Cl)cc2O1 (stereo unspecified)	-10%	41%	32µM*	6%	6%
O=c1c2ccccc2nnn1Cc1ccc(F)cc1	-6%	-8%	0%	15%	3%
CC1CN(C(=S)NC(=O)c2cccc([N+](=O)[O-])c2)CC(C)O1 (stereo unspecified)	?	21%	14µM*	0%	-26%
CC1(C)CC(=O)C(C(c2ccccc2F)C2C(=O)CC(C)(C)CC2=O)C(=O)C1	-11%	60%	.	3%	-1%
COc1ccc(CNC(=O)COC(=O)c2cc(C)nc3ccccc23)cc1	-19%	10%	.	1%	.
CCOC(=O)c1cnc2c(Cl)cc(Cl)cc2c1Nc1cc(C(=O)O)ccc1C	-21%	18%	-41%[59 µM]	.	-15%
CCCCOc1ccc(C(=O)NCCc2csc3nc(-c4ccccc4F)nn23)cc1	-5%	25%[57 µM]	5%[59 µM]	.	-3%
COc1cccc2c(C)cc3nnc(SCC(=O)Nc4ccc(C)cc4)n3c12	-17%	27%	-3%[59 µM]	.	-9%
N#CN1CCC(NS(=O)(=O)c2ccc(F)cc2)C1 (stereo unspecified)	-7%	.	.	.	.
Cc1ccc(C(c2nnnn2C2CCCCC2)N(C)C2CCCCC2)cc1 (stereo unspecified)	9%	19%	1.8µM*	.	4%
COc1cccc(NC(=O)C(=O)NCCc2csc(-c3ccc(C(F)(F)F)cc3)n2)c1	3%	31%[57 µM]	6%[59 µM]	.	5%
Nc1ccc(S(=O)(=O)NC2(C(F)(F)F)NC(=O)N(c3cccc(Cl)c3)C2=O)cc1 (stereo unspecified)	-8%	51%	7%[59 µM]	.	-16%
CCOC(=O)C1=C(C)N(c2ccccc2)C(=O)C1	-4%	-4%	5%[59 µM]	0%	9%
COc1cc(O)c(C(CC(=O)N2CCCC(C)C2)c2ccc(N(C)C)cc2)c(OC)c1 (stereo unspecified)	40µM*	?	?	.	50µM*
CCOCC(=O)Nc1nc2ccc(OC)cc2s1	-7%	59%	-8%[12.7 µM]	-2%	0%
CN(C)c1cc(-c2cccc(NS(C)(=O)=O)c2)ncn1	.	.	-9%[0.501 µM]	.	.
NC(=S)NNc1cccc2cccnc12	10µM*	-16%	18µM*	?	25µM*
C#CCOCCOCCOCCNc1nc(N2CCN(C(=O)Cn3cc(CCO)nn3)CC2)nc(N2CCN(C(=O)[C@H]([C@@H](C)O)n3cc(CCCCN)nn3)CC2)n1	-15%	18%	79µM*	8%	-8%
CCc1ccc(C(c2ccccc2)c2c[nH]c3ccc(C)cc23)s1 (stereo unspecified)	56µM*	?	?	.	?
Nc1ncnc(Oc2cccc3cccnc23)c1[N+](=O)[O-]	-1%	31%	?	2%[11.4 µM]	45µM*
O=C(CN1C(=O)CCSc2ccccc21)Nc1ccc(C(F)(F)F)cc1	-9%	19%	-31%[59 µM]	.	-3%
O=C(O)c1ccc(Cl)c(NC(=S)NC(=O)c2ccccc2[N+](=O)[O-])c1	-3%[57.1 µM]	-1%	32µM*	.	-1%
CC(C)OCCCNC(=O)Cc1ccc(NC(=O)N2CCCCc3ccccc32)cc1	-17%	-3%	14%[59 µM]	.	-6%
O=C(NC(=S)Nn1cnc2c(cnn2-c2ccccc2)c1=O)c1ccc(Cl)cc1	-31%	1%	45µM*	-6%	10%
SMILES	JMJD2A Tudor inh	HP1b chromo inh	G9a inh	L3MBTL1 block	BAZ2B block
Cc1cc(OCCCN2CCCC2)ccc1Cl	-12%	18%	-15%	-2%	5%
COc1ccccc1CN1CCN(S(=O)(=O)c2ccccc2)CC1	40µM*	?	?	.	32µM*
CCOC(=O)N[C@H](Cc1c[nH]c2ccccc12)C(=O)Nc1cccc(Cl)c1	-32%	37%	5%[59 µM]	.	-16%
COc1cc(CN2CCN(S(=O)(=O)c3ccccc3)CC2)cc(OC)c1O	8%	32%	10µM*	.	-1%
CC1(C)CC(=O)C(N=Nc2ccc(C(F)(F)F)cc2[N+](=O)[O-])=C(O)C1	50µM*	?	.	-16%	20µM*
O=C1NN(c2ccc(Br)cc2)C(=O)/C1=C\c1ccc(O)cc1O	?	?	.	-10%	?
Oc1ccc(Br)cc1/C=N/N1CCCCC1	-27%	-6%	11µM*	-3%	-5%
COc1ccccc1NS(=O)(=O)c1cc(NC(C)=O)ccc1N1CCCCC1	79µM*	?	8.9µM*	-11%	.
COCCNCC(=O)N1CCCCCC1	3.5µM*	-29%	8.9µM*	?	50µM*
O=C(CCNc1ccc(Cc2ccncc2)cc1)c1cccc([N+](=O)[O-])c1	45µM*	?	8.9µM*	-16%	25µM*
O=C(CNC1CCCCCC1)Nc1ccc(N2CCCC2)cc1	.	.	28µM*	-22%	?
Cc1ccc(C)c(NC(=S)c2nc3ccccc3s2)c1	14µM*	-15%	?	-15%	4%
Clc1cccc(OCCn2ccnc2)c1	-10%	30%	.	-3%	-4%
OC[C@H](O)[C@H](O)[C@@H](O)[C@@H](O)[C@@H]1SC(c2ccccc2)=NN1c1ccccc1	?	8%	11µM*	-25%	-28%
CCOC(=O)C1CCCN(CC(=O)N2CCCc3c2c(=O)oc2ccc(OCc4ccccc4)cc32)C1 (stereo unspecified)	40µM*	8%	22µM*	.	-23%
CCOc1ccc(OCCC(=O)OCC(=O)Nc2ccc3c(c2)OCO3)cc1	-35%	-20%	45µM*	-1%	-38%
Cc1ccccc1CNC(=O)c1ccc2c(c1)c(C)c(C)n2C	?	-20%	?	.	40µM*
O=C(COc1cccc2cccnc12)NNC(=S)Nc1ccccc1	.	.	18µM*	.	2%
COc1cc(S(=O)(=O)NCc2ccccn2)ccc1Cl	32µM*	1%	25%[59 µM]	-6%	-2%
CC(C)(C)c1nc(CN2CCOCC2)cc(CN2CCOCC2)c1O	32µM*	14%	-8%[12.7 µM]	.	-32%
CCCCNC(=O)CCn1c(=O)c2cccn2c2cccnc21	5%	36%	40%[59 µM]	.	-34%
Cc1cc(C)c(S(=O)(=O)N2CCCCC2CCNC(=O)C(=O)NCc2ccccn2)c(C)c1 (stereo unspecified)	-26%	14%	10%[0.501 µM]	1%	7%
OC1=C(O)c2nc3cc(F)ccc3nc21	-12%	17%	40µM*	.	-12%
O=C(/C=C/c1cccc([N+](=O)[O-])c1)Nc1cc(C(=O)O)cc(C(=O)O)c1	18µM*	?	?	.	?
